The entries come from a sample that favours hits as a whole.
Pf Dd2 inh – blocks in vitro growth of P. falciparum Dd2; P. falciparum Dd2 growth, SYBR Green, 72 h; Potency, µM (titrated, usually from 28.9 µM), usual class: inhibitors; 120,000 tested, 4.3% active; active = well fitted inhibition curve with a large enough effect; note: nearly all actives have a fitted effect of over 65% in size
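Infected erythrocytes (Dd2, 0.3% parasitemia, 2.5% hematocrit final) are added to compound in RPMI-1640/Albumax II medium, grown 72 h at 37C in low oxygen, then lysed with saponin/Triton-X containing SYBR Green and read by fluorescence.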
A number is an active result; i = inactive; [ ] = remark or other dose.

SMILES	Pf Dd2 inh
CCc1ccc(-n2c(N3CCN(c4ccc(F)cc4)CC3)nc3ccccc3c2=O)cc1	5.62µM
O=C(NC1CCCC1)C1c2ccccc2CC(=O)N1Cc1ccccc1 (stereo not drawn)	i
COC1C(=O)N(c2cccc(F)c2)C12CCN(C(=O)C1CCCC1)CC2 (stereo not drawn)	i
O=C1COCC2(CN1)CN(Cc1ccc3c(c1)CCO3)C2	i
CCOC(=O)c1ccc(NC(=O)C2CCCN(c3ncnc4onc(-c5ccc(F)cc5)c34)C2)cc1 (stereo not drawn)	8.9µM
O=C(COc1ccc(F)cc1)N1CC(Oc2cccc(-c3nc(-c4ccccc4)no3)c2)C1	2.2µM
CCOC(=O)N1CCN(C(=O)c2ccc3c(c2)N(Cc2ccccc2F)C(=O)c2ccccc2S3=O)CC1 (stereo not drawn)	i
COc1ccc(Cl)cc1NC(=O)Cn1c(N2CCN(c3ccccc3)CC2)nc(C)cc1=O	7.9µM
COc1ccc(-c2cc(-c3ccc(OC)nc3)cn3cncc23)cc1	2.5µM
CC1=NS(=O)(=O)N(Cc2ccccc2)C=C1C(=O)OCc1nc(Cc2ccc(C)cc2)no1	i
COc1ccccc1NC(=O)Cn1c(=O)n(Cc2ccco2)c(=O)c2cccnc21	i
O=C(C1C2C(=O)N(CCOc3ccccc3)C[C@@]23C=C[C@@H]1O3)N1CCSCC1 (stereo partly drawn)	i
CN(C)C(=O)C1CN(C(=O)Nc2cccc(Cl)c2)CC12CCOCC2 (stereo not drawn)	i
Cc1cccc(N2CCN(c3nc4ccccc4c4nc(-c5cccnc5)nn34)CC2)c1C	i
O=C1NCCCCCCN(S(=O)(=O)c2ccccc2)[C@H]2CCCC[C@@H]12	i
COc1ccc(-n2nc(C3CCCN(C(=O)C(C)(C)C)C3)[nH]c2=O)cc1 (stereo not drawn)	i
Cc1ccc(CC(=O)N2CCC(c3n[nH]c(=O)n3-c3ccccc3)CC2)cc1	i
CC1CCc2c(sc(NC(=O)COc3ccccc3)c2C(=O)Nc2ccccc2Cl)C1 (stereo not drawn)	i
CC(=O)NCCCC(=O)N1CCC2(CC1)CC(NC(C)=O)c1ccccc12 (stereo not drawn)	i
O=C(Cc1ccsc1)NC1CCCN(c2cc(-c3ccc(F)cc3)[nH]n2)C1 (stereo not drawn)	i
COc1ccccc1OCC(=O)NCC1CCCN(Cc2ccc(C)c(C)c2)C1 (stereo not drawn)	i
COc1cccc(CNc2ncnc3c2CN(C2CCCNCC2)C(=O)CN3C)c1 (stereo not drawn)	i
CCC(=O)Nc1ccc(C2(C(=O)N3CCN(c4ccccc4)CC3)CCC2)cc1	i
CCc1ccc(NC(=O)CSc2nc(-c3ccccc3)no2)cc1	2.5µM
COc1ccc(-c2nc(C3CC3)nc3c2CCN(Cc2ccccc2)CC3)cc1	5.01µM
SMILES	Pf Dd2 inh
Cc1cccc(C(=O)N2CCc3c(nc(-c4ccncc4)nc3N(C)C)C2)c1	i
O=C1OCC2(CCN(Cc3ccn[nH]3)C2)N1Cc1ccccc1 (stereo not drawn)	i
O=C1CC(c2ccccc2)N(C(=O)CNC(=O)CN2CCCC2=O)CCCCCN1 (stereo not drawn)	i
Cn1nc(-c2ccc(C(=O)Nc3cccc(C(F)(F)F)c3)cc2)c2ccccc2c1=O	i
Cc1ccc(CSc2nc3ccncc3n2Cc2nc(-c3ccccc3C)oc2C)cc1	i
Cc1cc(CNC(=O)[C@@H]2CCC[C@@H](NCc3ccc(C(F)(F)F)cc3)CN(C)C(=O)C2)no1	i
Cc1nn(-c2ccc(C(F)(F)F)cc2)c(C)c1[C@@H]1C=C[C@@H](NS(=O)(=O)c2ccccc2)C1	i
CNc1ccc(-c2noc([C@@H]3CCCN3Cc3ccc(CO)o3)n2)cn1	i
COc1ccc(-c2c(C)c3ccc(O)c(CN4CCOCC4)c3oc2=O)cc1OC	i
COCCC(=O)N1CCCC(c2nc(CCOc3cccc(C)c3)no2)C1 (stereo not drawn)	i
COc1ccccc1CNC(=O)Cc1c(C)c2c(cc(C)c3c(C)c(C)oc32)oc1=O	i
CCn1cc(S(=O)(=O)c2cc(C)cc(C)c2)c(=O)c2cc(F)c(N3CCOCC3)cc21	i
COc1ccc(S(=O)(=O)N2CCCC(Cc3noc(-c4cnccn4)n3)C2)cc1 (stereo not drawn)	i
Cc1noc(C)c1[S+](=O)([O-])N1CCc2nc(C(C)C)nc(-c3ccc(Cl)cc3)c2C1	i
COC(=O)c1cccc(NC(=S)N[C@@H]2C=C[C@@H](c3c(C)nn(-c4ccc(F)cc4)c3C)C2)c1	i
Cc1cccc(NC(=O)N2CCc3c(c4ccccc4n3C)C2)c1C	i
O=C1NC(=NC2CCCCC2)C2(CCN(Cc3ccsc3)CC2)N1c1cccnc1	i
Cc1ccc(-n2cc(-c3ccccc3)c3c(N4CCC(C)CC4)ncnc32)cc1Cl	i
COc1cc(-c2onc(C)c2C(=O)NCCC(c2ccccc2)c2ccccc2)cc(OC)c1OC	11.2µM
COCCNc1ncc(-c2cccc(NC(C)=O)c2)c2c1OCC2	i
Cc1noc([C@@H]2CN(C3CCN(Cc4ccccc4)CC3)C[C@H]2CO)n1	i
O=C(NCCCN1CCc2ccccc2C1)C1CCCCC(=O)N1Cc1ccccc1 (stereo not drawn)	4µM
CCCCOc1ccc(C(=O)N2CCN(CCc3ccccn3)CC2)cc1	i
COc1cccc(CN2CCc3nc(N4CCN(c5ncccn5)CC4)ncc3C2)c1	11.2µM
O=C(NC1CCCCC1)c1cc(Nc2ccccc2)nc2ccccc12	i
SMILES	Pf Dd2 inh
FC(F)Oc1ccccc1CN1CCCC12CCN(c1ncccn1)CC2	i
CCOC(=O)N1CCC(NC(=O)c2cnn(-c3ccccc3)c2C2CCN(C(=O)OC(C)(C)C)CC2)CC1	i
Cc1cccc(-n2ncc(C(=O)NCc3ccccn3)c2C2CCN(C(=O)OC(C)(C)C)CC2)c1	10µM
CCN(CC)C(=O)C(NC(=O)c1ccc(C)cc1)C1CCN(C(=O)c2cccc(OC)c2)CC1 (stereo not drawn)	4.5µM
COc1ccc(-c2cc(N3CCCN(C(=O)c4ccccc4)CC3)n[nH]2)cc1	i
Cc1nonc1CC(=O)N1CCC2(CCC(=O)N(CCc3ccncc3)C2)CC1	i
CC(C)CN1C(=O)CCc2cc(NC(=O)c3ccc(N(C)C)cc3)ccc21	i
O=C(C1CCCC1)N1CC2(CCCCN2Cc2cccnc2)Cc2ccccc21 (stereo not drawn)	7.9µM
O=C(NCCCN1CCCC1=O)c1ccc2c(c1)[nH]c(=O)n2C1CCC(O)CC1 (stereo not drawn)	i
CCN(Cc1cccc2cnccc12)CC1CCCN(CCc2cccc(F)c2)C1 (stereo not drawn)	2.2µM
CCOc1ccc2nc(N3CCC(C(=O)Nc4ccc(Br)cc4F)CC3)sc2c1	i
CCCN(CCC)CCCNC(=O)C1CCN(S(=O)(=O)CC)CC1	i
CC1=CCN(Cc2ccc(OCC(O)CN3CCN(C)CC3)cc2)CC1 (stereo not drawn)	i
c1ccc(-c2ccnc3nc(C4CCC4)nn23)cc1	i
O=C(NCCN1CCOCC1)C1CN(S(=O)(=O)c2ccccc2)CC12CCCCC2 (stereo not drawn)	3.98µM
O=C(Cc1cccc(F)c1)NCCC1CCN(C(=O)Nc2ccc(F)cc2F)CC1	i
COC(=O)c1scc(-c2ccc(C)cc2)c1S(=O)(=O)Nc1ccc(N(C)C)cc1	i
CCn1c(C2CCN(C(=O)CCc3ccccc3OC)CC2)nn(C)c1=O	i
CC(C)NC(=O)C1CCCN(c2ncnc3onc(-c4ccc(F)cc4)c23)C1 (stereo not drawn)	i
O=C(CCn1nnnc1CN1CCOCC1)N1CCN(c2nc3ccccc3s2)CC1	i
